Measured values as given in the supplement of paper PMC12636033.
± gives the standard deviation of the averaged measurements. The full ranking holds about 33,000 sequences; the median of “E-score (rank enrichment, -0.5 to 0.5)” is about -0.0043, and the highest 2% start at about 0.24. What follows is part of a selection rich in the highest values, with near analogues and random picks from the rest.

Tested on: 2Sp-muMax20 (muMax20 with two 2,6-bis(methyl)pyridine Cys staples)
Assay: PBM 8-mer E-score (E-score (rank enrichment, -0.5 to 0.5)); higher = stronger preferential binding
Protocol: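 Protein binding microarray (universal PBM chip covering all 10-mers in fixed probe flanks) with chemically synthesized human Max(13-93) bHLH-LZ analogs (not full-length Max) bearing noncanonical residues (hArg, Tha, Aib, Nle at 65) and aromatic Cys staples. Read-out per 8-mer (and its reverse complement): E-score (rank-based enrichment, -0.5 to 0.5) and Z-score of median probe intensity.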

In order of falling “PBM 8-mer E-score” value:
1. ACCACGTG  0.436 ± 0.012
2. ACCACGCG  0.363 ± 0.023
3. ATGCATCA  0.347 ± 0.046
4. ACGCATAT  0.333 ± 0.011
5. ATGCATTA  0.319 ± 0.0086
6. ATTCATTC  0.305 ± 0.013
7. ATAATCAG  0.304 ± 0.005
8. AAACCCCA  0.293 ± 0.022
9. ATACATTC  0.2884 ± 0.0017
10. ATGCATTC  0.285 ± 0.048
11. AGACCCCA  0.284 ± 0.052
12. CTACCCCA  0.283 ± 0.011
13. ATTTCGTC  0.279 ± 0.019
14. ACGCATGC  0.277 ± 0.06
15. CAAGATAA  0.276 ± 0.014
16. TCACCCCA  0.276 ± 0.021
17. ACGTGCAC  0.273 ± 0.051
18. ATAATCAT  0.27 ± 0.013
19. CATGATAA  0.267 ± 0.065
20. ATAAATAC  0.264 ± 0.019
21. CAACCCCA  0.264 ± 0.035
22. ATAAATAT  0.263 ± 0.021
23. ATGCATGC  0.262 ± 0.048
24. ACGTGCTC  0.259 ± 0.027
25. ATGCATAC  0.258 ± 0.12
26. CCACCCCA  0.254 ± 0.043
27. CATGATAC  0.253 ± 0.048
28. CTAAATAC  0.249 ± 0.037
29. AACCCCAA  0.249 ± 0.062
30. ATCACGCG  0.247 ± 0.015
31. ATGCAATA  0.246 ± 0.0094
32. CCCAATTC  0.246 ± 0.083
33. AATGATAT  0.241 ± 0.01
34. CATGATTA  0.24 ± 0.025
35. ATGCTTTG  0.239 ± 0.036
36. GCGCGCTA  0.235 ± 0.021
37. AAAGATAA  0.218 ± 0.028
38. ACACCCCA  0.208 ± 0.015
39. GCGTGCAC  0.204 ± 0.017
40. CCCAATTA  0.203 ± 0.057
41. AATTATTG  0.196 ± 0.015
42. ACGTGCAT  0.195 ± 0.096
43. AATGATAC  0.193 ± 0.13
44. ATAAATAG  0.191 ± 0.021
45. AATGATAG  0.176 ± 0.039
46. ATTCATTA  0.176 ± 0.007
47. ATGTTTGA  0.176 ± 0.031
48. TTAAATAA  0.171 ± 0.051
49. ATAAATAA  0.171 ± 0.053
50. ATTTCGTG  0.166 ± 0.031
51. ATGCATTG  0.165 ± 0.0071
52. ACGCATAA  0.164 ± 0.07
53. ATTCATTG  0.161 ± 0.087
54. GTAAATAA  0.157 ± 0.059
55. GTGCATTA  0.156 ± 0.042
56. AGATCTTG  0.152 ± 0.051
57. CATTCTTA  0.145 ± 0.085
58. TCACCCAA  0.143 ± 0.0019
59. AAACAGAC  0.143 ± 0.097
60. AATCGCAG  0.142 ± 0.046
61. ATGCTTTA  0.138 ± 0.081
62. ACGCATGA  0.136 ± 0.0059
63. ACGCATGG  0.13 ± 0.026
64. ATGCATGG  0.13 ± 0.055
65. GCACCCCA  0.128 ± 0.071
66. CTAAATAA  0.126 ± 0.07
67. ATGCTTTC  0.125 ± 0.017
68. ATAATCTG  0.123 ± 0.1
69. ACGTGCTG  0.12 ± 0.063
70. AGTCGCAA  0.119 ± 0.018
71. ATGCATAA  0.114 ± 0.045
72. ATCTGTTC  0.11 ± 0.068
73. TGACCCCA  0.108 ± 0.02
74. CTGCATTA  0.107 ± 0.025
75. ATACATTG  0.106 ± 0.029
76. AAATCCCG  0.1036 ± 0.0009
77. GATGATTA  0.103 ± 0.0017
78. CATGATAG  0.0923 ± 0.043
79. CTACCCAA  0.0921 ± 0.061
80. ACCACGCA  0.0893 ± 0.0056
81. AGCACGTA  0.0888 ± 0.021
82. ACTGAGAT  0.0783 ± 0.12
83. CTACATTC  0.0778 ± 0.03
84. CTCGTTAA  0.0752 ± 0.0062
85. CTGCATGC  0.0733 ± 0.071
86. ACTGATAT  0.0652 ± 0.073
87. AATTCTTC  0.0644 ± 0.062
88. GACTATGC  0.0616 ± 0.023
89. ATAATCAA  0.0608 ± 0.095
90. TCGATTCA  0.0577 ± 0.023
91. CATGATTC  0.0562 ± 0.0054
92. GTAAATAC  0.0558 ± 0.018
93. GAGCTCAC  0.0534 ± 0.12
94. ACTAGCAC  0.0515 ± 0.15
95. TCGAGAAA  0.0513 ± 0.046
96. GTGCAATA  0.0506 ± 0.012
97. ATGCATCG  0.0497 ± 0.074
98. CTGCATAC  0.0466 ± 0.068
99. GGGGTGAC  0.0455 ± 0.096
100. TAAGATAA  0.0454 ± 0.027
101. TATGATAA  0.0434 ± 0.066
102. ACAATTGG  0.0427 ± 0.02
103. AACCCAAA  0.0422 ± 0.03
104. CTCCATAA  0.0393 ± 0.028
105. CGCTATAG  0.0363 ± 0.071
106. CTGCAATA  0.0295 ± 0.0051
107. ATAATCAC  0.0279 ± 0.026
108. AGTACACG  0.0271 ± 0.052
109. AATGATAA  0.0232 ± 0.082
110. CTTACCAC  0.0166 ± 0.11
111. GCCTTCTA  0.0133 ± 0.025
112. CAACCCAA  0.0124 ± 0.094
113. GTGCATCA  0.0111 ± 0.045
114. CAGGGGGA  0.00992 ± 0.059
115. AAGAGCCT  0.00281 ± 0.074
116. CTGCATTC  -0.000675 ± 0.052
117. CCATCGAA  -0.00649 ± 0.052
118. CTAATCAG  -0.0147 ± 0.026
119. TGGGCCAA  -0.0226 ± 0.046
120. CGCAAGAC  -0.023 ± 0.0044
121. ATTTGCCA  -0.024 ± 0.041
122. AATGCTGT  -0.0251 ± 0.073
123. AGTAGGAG  -0.0281 ± 0.053
124. ACATTCGG  -0.0311 ± 0.13
125. AGACCAAC  -0.0312 ± 0.013
126. CTTTCGTC  -0.0338 ± 0.038
127. ACCACGTC  -0.0398 ± 0.011
128. CTTCGTTC  -0.0473 ± 0.038
129. GAAAGTCA  -0.0504 ± 0.065
130. ACTGAATG  -0.0577 ± 0.048
131. CACCTCCG  -0.0614 ± 0.051
132. CTACGACA  -0.0631 ± 0.043
133. AGCACGTC  -0.0658 ± 0.05
134. GTCCTTTA  -0.0713 ± 0.029
135. ACCAATTC  -0.0718 ± 0.0024
136. AAACCTGA  -0.0739 ± 0.087
137. CCTATCCA  -0.0745 ± 0.015
138. ACCACGTA  -0.0775 ± 0.034
139. CGGGATCA  -0.0799 ± 0.0016
140. AGCTGGGA  -0.08 ± 0.019
141. ACGCATAG  -0.0802 ± 0.035
142. ATCCAGTG  -0.0872 ± 0.065
143. CCACCCCC  -0.0899 ± 0.002
144. CAGCTTGG  -0.0934 ± 0.012
145. AGGTGGCA  -0.0941 ± 0.015
146. CAGCGTCC  -0.107 ± 0.044
147. ACCAGGTA  -0.11 ± 0.012
148. ACACCGCT  -0.116 ± 0.068
149. CCGTGCTC  -0.119 ± 0.14
150. AGGTAGAG  -0.122 ± 0.024
151. CGGCCTTC  -0.124 ± 0.097
152. AATGGATG  -0.124 ± 0.015
153. CGCCGATC  -0.128 ± 0.13
154. CCCGCACA  -0.141 ± 0.011
155. ACCCCCAA  -0.142 ± 0.059
156. CGACCACC  -0.142 ± 0.0047
157. GGTTCAAC  -0.145 ± 0.05
158. CTCCTCTA  -0.151 ± 0.013
159. GCCTTAGC  -0.154 ± 0.029
160. GCCATTCC  -0.155 ± 0.069
161. CTACCCCC  -0.195 ± 0.12
162. CAACCCCC  -0.196 ± 0.022
163. CGTCGGCA  -0.197 ± 0.056
164. TCCGGCAA  -0.207 ± 0.0021
165. GCCGTTCC  -0.21 ± 0.089
166. ACTTCCGG  -0.229 ± 0.1
167. GGCCTCGA  -0.238 ± 0.045
168. GCCCGGGC  -0.296 ± 0.055
169. AACCCCCA  -0.297 ± 0.061
170. AAACCCCC  -0.303 ± 0.11
171. CACGGATC  -0.305 ± 0.0061
172. AGACCCCC  -0.388 ± 0.063
